Results filed as inconclusive are left out. Active and inactive are the calls of the source. Unless noted, the call rests on the fitted dose curve; in most records, active means well fitted curve in the direction sought with a large enough effect; inconclusive means small, poorly fitted or top-dose-only effect, or another doubt; inactive means no such curve, though single readings can be large; an effect the other way counts as inactive or inconclusive.
Key:
[1] = qHTS assay for measurement of the activity of small molecule inhibitors on Zika virus induced Caspase-3 activity in human iPSC derived neural progenitor cells (hNPCs) (AID 1224857); further: nearly all actives have a fitted effect of over 65% in size
In short: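 Human iPSC-derived neural progenitor cells pretreated 1 hr with compounds, then infected with Zika virus (2 FFU/cell) for 6 hours at 37 C. Caspase-3/7 measured by Caspase-Glo luminescence; % inhibition calculated from induction scaled to uninfected (0%) and infected (100%) wells.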

[2] = qHTS assay for measurement of the activity of small molecule inhibitors on Zika virus induced Caspase-3 activity in human astrocytoma cells (AID 1224859); further: potency means the concentration at half of the fitted maximal effect
In short: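 SNB-19 astrocytoma cells, 250/well, pretreated 1 h with compounds, then Zika virus at 2 FFU/cell for 6 h at 37 C; Caspase-Glo 3/7 luminescence after 30 min; percent inhibition normalised to uninfected and infected controls.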

[3] = qHTS assay to identify small molecule inhibitors of chordoma cells - UCH-1 (AID 1259355); further: nearly all actives have a fitted effect of over 55% in size
In short: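 Luminescent ATP read-out (CellTiter-Glo, 30min at room temperature) measured viability of UCH-1 cells exposed for 48hr to test drugs at 15 concentrations, co-dosed with a five-agent combination of auranofin, camptothecin, doxorubicin, rubitecan and topotecan.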

[4] = Natriuretic polypeptide receptor (hNpr1) antagonism - Pilot counterscreen GloSensor control cell line (AID 1347045; calls by dose curve; further: potency means the concentration at half of the fitted maximal effect)
In short: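 Luminescence was read before and 20 min after adding 50 uM SNP, which stimulates soluble guanylyl cyclase. The HEK293 cells expressing the GloSensor cGMP sensor had been preloaded with 2% reagent for 2 h and treated with compound.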

[5] = target: Atrial natriuretic peptide receptor 2 (Homo sapiens) (UniProt P20594); test: Natriuretic polypeptide receptor (hNpr2) antagonism - Pilot subtype selectivity assay (AID 1347050; calls by dose curve; further: potency means the concentration at half of the fitted maximal effect)
In short: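 cGMP-sensor HEK293/hNpr2 cells; 2% GloSensor reagent 2 h RT; compounds 30 min; baseline luminescence read; 1 nM hNppC agonist 20 min RT; final luminescence read by CCD camera. Antagonism = reduced post-agonist signal.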

[6] = NS1 protein of Zika virus - qHTS assay to identify small molecule inhibitors in human HEK 293 cells (AID 1347053); further: series mostly up to about 46 µM; nearly all actives have a fitted effect of over 55% in size
In short: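 HEK 293 cells, seeded 20 h at 37 C, were pretreated with compound 1 h, then infected with ZIKV MR766 (MOI = 0.5) for 24 h. NS1 was read by TR-FRET with two anti-NS1 antibodies, normalized to uninfected and infected wells.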

[7] = P-glycoprotein substrates identified in KB-3-1 adenocarcinoma cell line, qHTS therapeutic library screen (AID 1346986); further: nearly all actives have a fitted effect of over 60% in size
In short: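 Resistance attributable to P-gp was assessed by comparing AC50 in KB-8-5-11 with parental KB-3-1 and by tariquidar reversal. Cells were exposed 72 h and viability read by CellTiter-Glo.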

[8] = P-glycoprotein substrates identified in KB-8-5-11 adenocarcinoma cell line, qHTS therapeutic library screen (AID 1346987); further: nearly all actives have a fitted effect of over 65% in size; further: potency means the concentration at half of the fitted maximal effect
In short: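 Steps: plate 500 KB-8-5-11 cells/well in DMEM + 10% FCS (colchicine removed); pin compounds in dose-response; incubate 72 h, 37 degree C, 5% CO2; add CellTiter-Glo, 5 min; read luminescence.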

[9] = target: Atrial natriuretic peptide receptor 1 (Homo sapiens) (UniProt P16066); test: Natriuretic polypeptide receptor (hNpr1) antagonism - Pilot screen (AID 1347049; calls by dose curve;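 further: agonist-evoked cGMP luminescence read 20 min after hNppA addition; series mostly up to about 58 µM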)
In short: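 HEK293 cells co-expressing hNpr1 and the GloSensor pGS-40F cGMP luciferase sensor were preloaded with 2% GloSensor reagent for 2 h. Compounds were added for 30 min at room temperature, then cells were stimulated with 0.1 nM hNppA for 20 min before luminescence readout.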

[10] = qHTS assay to identify small molecule inhibitors of chordoma cells - UCH-2 (AID 1259356); further: series mostly up to about 46 µM

Measured: Potency

Sequence of Atrial natriuretic peptide receptor 2 (Homo sapiens) (P20594 whole entry, looked up): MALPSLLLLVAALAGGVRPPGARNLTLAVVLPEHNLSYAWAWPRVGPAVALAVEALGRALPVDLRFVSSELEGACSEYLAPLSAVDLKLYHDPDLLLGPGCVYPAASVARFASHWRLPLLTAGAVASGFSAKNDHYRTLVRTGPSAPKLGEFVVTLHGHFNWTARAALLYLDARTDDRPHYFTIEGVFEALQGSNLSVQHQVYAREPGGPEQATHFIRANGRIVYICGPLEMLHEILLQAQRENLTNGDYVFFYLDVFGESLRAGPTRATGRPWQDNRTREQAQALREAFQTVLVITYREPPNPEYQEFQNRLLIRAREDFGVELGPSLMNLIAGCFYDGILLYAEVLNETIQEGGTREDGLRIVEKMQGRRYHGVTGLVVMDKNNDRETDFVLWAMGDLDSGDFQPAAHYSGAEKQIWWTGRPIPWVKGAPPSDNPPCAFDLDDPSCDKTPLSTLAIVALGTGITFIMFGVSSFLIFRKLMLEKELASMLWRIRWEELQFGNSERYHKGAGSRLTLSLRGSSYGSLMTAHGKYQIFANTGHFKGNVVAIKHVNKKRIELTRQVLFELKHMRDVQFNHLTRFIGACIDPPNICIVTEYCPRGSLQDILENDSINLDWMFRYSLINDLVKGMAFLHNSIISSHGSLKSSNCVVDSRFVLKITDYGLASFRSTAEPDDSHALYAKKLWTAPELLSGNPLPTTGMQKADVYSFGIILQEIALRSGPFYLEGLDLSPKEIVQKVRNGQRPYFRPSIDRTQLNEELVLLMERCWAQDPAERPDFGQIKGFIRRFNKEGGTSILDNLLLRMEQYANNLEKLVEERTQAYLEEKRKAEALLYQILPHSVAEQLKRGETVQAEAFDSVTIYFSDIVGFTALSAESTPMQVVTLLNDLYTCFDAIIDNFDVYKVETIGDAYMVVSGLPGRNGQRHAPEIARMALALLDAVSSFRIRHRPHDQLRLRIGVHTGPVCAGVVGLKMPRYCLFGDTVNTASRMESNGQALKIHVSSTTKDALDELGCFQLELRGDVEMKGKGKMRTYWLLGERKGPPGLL
Sequence of Atrial natriuretic peptide receptor 1 (Homo sapiens) (P16066 whole entry, looked up): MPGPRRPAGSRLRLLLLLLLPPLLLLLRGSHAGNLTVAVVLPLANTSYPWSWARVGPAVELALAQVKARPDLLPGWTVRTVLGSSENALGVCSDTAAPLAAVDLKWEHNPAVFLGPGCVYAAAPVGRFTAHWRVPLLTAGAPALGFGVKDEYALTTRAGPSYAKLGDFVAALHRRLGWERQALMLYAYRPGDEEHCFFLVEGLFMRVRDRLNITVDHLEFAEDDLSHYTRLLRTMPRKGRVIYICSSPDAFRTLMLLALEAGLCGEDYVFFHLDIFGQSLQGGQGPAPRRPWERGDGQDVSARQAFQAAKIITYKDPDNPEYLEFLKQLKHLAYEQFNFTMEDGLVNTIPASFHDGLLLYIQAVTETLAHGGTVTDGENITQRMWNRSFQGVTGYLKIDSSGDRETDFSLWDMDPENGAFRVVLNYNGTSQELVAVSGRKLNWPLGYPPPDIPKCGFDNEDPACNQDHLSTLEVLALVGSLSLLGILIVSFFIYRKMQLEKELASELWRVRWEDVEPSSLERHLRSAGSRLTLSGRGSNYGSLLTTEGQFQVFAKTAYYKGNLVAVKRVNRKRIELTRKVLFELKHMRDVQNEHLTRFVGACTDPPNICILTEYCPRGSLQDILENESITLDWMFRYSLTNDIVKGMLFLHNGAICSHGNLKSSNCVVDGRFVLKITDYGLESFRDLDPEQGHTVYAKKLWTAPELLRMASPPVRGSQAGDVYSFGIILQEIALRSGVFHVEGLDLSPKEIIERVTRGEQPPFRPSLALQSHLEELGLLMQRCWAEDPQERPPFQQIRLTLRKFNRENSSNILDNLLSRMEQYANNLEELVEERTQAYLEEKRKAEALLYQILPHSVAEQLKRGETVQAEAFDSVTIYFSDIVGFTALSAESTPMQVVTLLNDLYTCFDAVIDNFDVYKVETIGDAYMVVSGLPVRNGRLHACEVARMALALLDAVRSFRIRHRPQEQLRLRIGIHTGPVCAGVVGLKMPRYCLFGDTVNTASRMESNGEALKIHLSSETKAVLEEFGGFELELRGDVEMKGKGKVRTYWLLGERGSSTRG

CN1C2CCC1CC(OC(=O)c1cc(Cl)cc(Cl)c1)C2 (stereo unspecified)
inactive: [1] | [2] | [3] | [4] | [5] | [6]

CC(=O)NCCc1c[nH]c2ccccc12
not listed: [3] | [10]
inactive: all other assays above

c1ccc(C2(c3ccccc3)CC2C2=NCCN2)cc1 (stereo unspecified)
inactive: [1] | [2] | [3] | [10] | [8] | [6]

CN[C@@H]1C[C@@H](c2ccc(Cl)c(Cl)c2)c2ccccc21
inactive: [1] | [2] | [3] | [10]
active: [4] 26.1 µM | [5] 18.5 µM

O=[N+]([O-])c1c(Cl)c(Cl)cc(Cl)c1Cl
inactive: [1] | [2] | [8] | [6]

O=C(O)COc1ccccc1
inactive: [1] | [2] | [3] | [10] | [8] | [6]

O=[N+]([O-])c1ccc([As](=O)(O)O)cc1
inactive: [1] | [2] | [3] | [10] | [8] | [6]

CC(=O)N(C)c1cccc(-c2ccnc3c(C(=O)c4cccs4)cnn23)c1
inactive: [1] | [2] | [7] | [6]

CC(C)NC(C)Cc1ccc(I)cc1 (stereo unspecified)
not listed: [7] | [8] | [9]
inactive: all other assays above

COc1ccc2c(c1)CN(C)CC2c1ccc(Cl)c(Cl)c1 (stereo unspecified)
inactive: [1] | [2] | [7] | [8] | [6]

CCCCc1ccc(C(=O)O)nc1
not listed: [7] | [8] | [9]
inactive: all other assays above

S=C(NC1CCCCC1)N1CCC(c2cnc[nH]2)CC1
inactive: [1] | [2] | [8] | [5] | [6]

O=[N+]([O-])/N=C1\NCCN1Cc1ccc(Cl)nc1
inactive: [1] | [2] | [10] | [8] | [6]

CC[N+]1(CCOC(=O)C(O)(c2ccccc2)c2ccccc2)CCCCC1
inactive: [1] | [2] | [3] | [10] | [8] | [6]

C=CC(=O)NCNC(=O)C=C
inactive: [1] | [2] | [8] | [6]

O=C(O)COc1nc(Cl)c(Cl)cc1Cl
inactive: [1] | [2] | [8] | [6]

COCCOCCO
inactive: [1] | [2] | [8] | [6]

CCOCCOC(C)=O
inactive: [1] | [2] | [8] | [6]

C=C1C[C@H]2[C@H]3CCC(=O)[C@@]3(C)CC[C@@H]2[C@@]2(C)C=CC(=O)C=C12
inactive: [1] | [2] | [8] | [6]

C[C@]12N[C@H](Cc3ccccc31)c1ccccc12
not listed: [7] | [8] | [9]
inactive: all other assays above

CCCCCCCCCCCCCCCC[N+](C)(C)C
inactive: [1] | [2] | [10]

C[C@]12CCC(=O)C(O)=C1CC[C@@H]1[C@H]3CCC(=O)[C@@]3(C)CC[C@@H]12
inactive: [1] | [2] | [3] | [10] | [8] | [6]

COC(C)(C)CCCC(C)C/C=C/C(C)=C/C(=O)OC(C)C (stereo unspecified)
inactive: [1] | [2] | [3] | [10] | [6]

CN[C@@H](C)[C@H](O)c1ccccc1
inactive: [1] | [2] | [3] | [10] | [8] | [6]

Cc1cc(O)ccc1Cl
inactive: [1] | [2] | [3] | [10] | [8] | [6]

CC(C)NCC(O)c1ccc([N+](=O)[O-])cc1 (stereo unspecified)
inactive: [1] | [2] | [8] | [6]

O=C(NCC1CCOCC1)c1cnc(Nc2ccc(Cl)cc2Cl)nc1C(F)(F)F
inactive: [1] | [7] | [8] | [6]
active: [2] 8.33 µM

C/C=C(/C)C(=O)O[C@H]1C(C)=C2[C@H]([C@@H]1OC(=O)CCCCCCC)[C@@](C)(OC(C)=O)C[C@H](OC(=O)CCC)[C@@]1(O)[C@H]2OC(=O)[C@@]1(C)O
active: [8] 2.06 µM
inactive: [1] | [2]

CC(Cc1ccc(O)cc1)NCC(O)c1cc(O)cc(O)c1 (stereo unspecified)
not listed: [7] | [9]
inactive: all other assays above

Cc1ccc(Cl)c(O)c1
inactive: [1] | [2] | [3] | [10] | [8] | [6]

NCCc1c[nH]c2ccccc12
inactive: [1] | [2] | [4] | [9] | [5] | [6]

O=C(O)CC[N+](=O)[O-]
inactive: [1] | [2] | [4] | [5] | [6]
